Test results taken from PubChem BioAssay (NCI).
The panel holds about 83,000 compounds, 20% with a hit somewhere; the sample as a whole holds those more often.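 Growth was measured after 48 h exposure to one concentration of compound in 96-well plates. Values under 10 count as active.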 Calls of active or inactive are those of the source.

Legend:
Assay in all cases: NCI-60 one-dose screen, 48 h (100 = growth as untreated, 0 = no growth, -100 = all killed)
Conditions in all cases: 10 µM unless noted
RPMI-8226 leukemia = system: RPMI-8226 leukemia
OVCAR-8 ovarian = system: OVCAR-8 ovarian
OVCAR-5 ovarian = system: OVCAR-5 ovarian
OVCAR-4 ovarian = system: OVCAR-4 ovarian
SK-OV-3 ovarian = system: SK-OV-3 ovarian
IGROV1 ovarian = system: IGROV1 ovarian
NCI/ADR-RES ovarian = system: NCI/ADR-RES ovarian
T-47D breast = system: T-47D breast
OVCAR-3 ovarian = system: OVCAR-3 ovarian
HS 578T breast = system: HS 578T breast

Measured: growth

COc1ccc2c(c1)[nH]c(=O)c1c3cc(OC)c(OC)cc3cn21
active: RPMI-8226 leukemia -72.3% | IGROV1 ovarian -9.03%
inactive: OVCAR-8 ovarian 16% | OVCAR-5 ovarian 49.4% | OVCAR-4 ovarian 44.2% | SK-OV-3 ovarian 40.2% | NCI/ADR-RES ovarian 14.8% | T-47D breast 74.1%

CCOC(=O)C(C(C)=O)c1nc2sc3cc(Cl)ccc3n2c(=N)c1C#N (configuration not stated)
inactive: RPMI-8226 leukemia 97.9% | OVCAR-8 ovarian 80.9% | OVCAR-5 ovarian 114% | OVCAR-4 ovarian 77.9% | SK-OV-3 ovarian 84.6% | OVCAR-3 ovarian 107% | HS 578T breast 28.8% | NCI/ADR-RES ovarian 87.2% | T-47D breast 77.9%

COc1ccc(Cn2cc3c(c2-c2ccccc2)CCc2cncnc2-3)cc1
inactive: RPMI-8226 leukemia 19.6% | OVCAR-8 ovarian 70.5% | OVCAR-5 ovarian 76.7% | OVCAR-4 ovarian 93.1% | OVCAR-3 ovarian 29.6% | HS 578T breast 63.2% | NCI/ADR-RES ovarian 12.3% | T-47D breast 46.7%

CCCCCCCCCCCCCCCCCc1nccn1CCO
inactive: RPMI-8226 leukemia 82.3% | OVCAR-8 ovarian 80% | OVCAR-5 ovarian 71.4% | SK-OV-3 ovarian 94.6% | IGROV1 ovarian 68.5% | OVCAR-3 ovarian 86.2% | HS 578T breast 83.4% | NCI/ADR-RES ovarian 59.9% | T-47D breast 47.1%

COc1ccc(-c2c(N)noc2-c2cc(OC)c3c(c2)OCCO3)cc1
inactive: RPMI-8226 leukemia 16% | OVCAR-8 ovarian 24.3% | OVCAR-5 ovarian 36.5% | IGROV1 ovarian 24.8% | HS 578T breast 25.9% | T-47D breast 63.7%
active: SK-OV-3 ovarian 8.57% | OVCAR-3 ovarian -24.2% | NCI/ADR-RES ovarian -5.69%

COc1ccc(-n2nnc(C(=O)O)c2-c2cc(OC)c(OC)c(OC)c2)cc1
inactive: RPMI-8226 leukemia 99.5% | OVCAR-8 ovarian 100% | OVCAR-5 ovarian 103% | SK-OV-3 ovarian 99.1% | IGROV1 ovarian 116% | OVCAR-3 ovarian 119% | HS 578T breast 102% | T-47D breast 104%

COc1ccc(C2CC(c3cccc(Nc4ccnc5cc(Cl)ccc45)c3)=NN2C=O)cc1 (configuration not stated)
active: OVCAR-3 ovarian -22.7% | HS 578T breast -3.1% | NCI/ADR-RES ovarian 8.68%
inactive: RPMI-8226 leukemia 21.5% | OVCAR-8 ovarian 35.1% | OVCAR-5 ovarian 45.3% | SK-OV-3 ovarian 19% | IGROV1 ovarian 32.7% | T-47D breast 43.5%

C/C(=N\N1CC(=O)NC1=O)c1ccc([N+](=O)[O-])o1
inactive: RPMI-8226 leukemia 71% | OVCAR-8 ovarian 98.2% | OVCAR-5 ovarian 111% | SK-OV-3 ovarian 109% | IGROV1 ovarian 99.6% | OVCAR-3 ovarian 102% | HS 578T breast 108% | NCI/ADR-RES ovarian 93.7% | T-47D breast 102%

C[n+]1c2ccccc2c(Nc2ccc(N3CCCCC3)cc2)c2[nH]c3ccccc3c21
active: RPMI-8226 leukemia -72.4% | OVCAR-8 ovarian -87.4% | OVCAR-5 ovarian -86.2% | SK-OV-3 ovarian -75.8% | IGROV1 ovarian -97% | OVCAR-3 ovarian -95.7% | HS 578T breast -69.5% | NCI/ADR-RES ovarian -61.8% | T-47D breast -55.7%

CC(C)(C)c1ccc(C(O)CCCN2CCC(C(O)(c3ccccc3)c3ccccc3)CC2)cc1 (configuration not stated)
active: RPMI-8226 leukemia -38.8% | OVCAR-8 ovarian -38.5% | OVCAR-5 ovarian -20.7% | SK-OV-3 ovarian -48.9% | OVCAR-3 ovarian -83.9% | HS 578T breast -45.3% | NCI/ADR-RES ovarian -46.6% | T-47D breast -69.3%
inactive: IGROV1 ovarian 34.7%

C[C@]12CC[C@@H]3c4ccc(O)cc4CC[C@H]3[C@@H]1CC[C@@H]2NS(=O)(=O)c1cccc(Br)c1
inactive: RPMI-8226 leukemia 44.4% | OVCAR-8 ovarian 67% | OVCAR-5 ovarian 97.7% | SK-OV-3 ovarian 90.7% | IGROV1 ovarian 53.1% | OVCAR-3 ovarian 58.8% | HS 578T breast 73.8% | NCI/ADR-RES ovarian 56.2% | T-47D breast 37.4%

COc1ccc(/C=N\Nc2ccc([N+](=O)[O-])cn2)cc1OC
inactive: RPMI-8226 leukemia 40% | OVCAR-8 ovarian 14.6% | OVCAR-5 ovarian 22.2% | SK-OV-3 ovarian 36.8% | IGROV1 ovarian 23.2% | OVCAR-3 ovarian 47% | HS 578T breast 47.8% | NCI/ADR-RES ovarian 65%
active: T-47D breast -7.26%

Oc1ccc(Cc2ccc(O)c(C3CC(c4ccc(Cl)cc4)=NN3)c2)cc1C1CC(c2ccc(Cl)cc2)=NN1 (configuration not stated)
active: OVCAR-3 ovarian 10%
inactive: RPMI-8226 leukemia 17.4% | OVCAR-8 ovarian 15.8% | OVCAR-5 ovarian 37.8% | OVCAR-4 ovarian 43.5% | IGROV1 ovarian 18.5% | HS 578T breast 13.8% | T-47D breast 38.3%

CCOC(=O)C1C(=O)OC2CCCCC21 (configuration not stated)
inactive: RPMI-8226 leukemia 99.9% | OVCAR-8 ovarian 99.5% | OVCAR-5 ovarian 117% | SK-OV-3 ovarian 109% | IGROV1 ovarian 103% | HS 578T breast 105% | NCI/ADR-RES ovarian 116%

CCOC(=O)/C(=C/c1ccccc1)C(=O)c1ccccc1
inactive: OVCAR-8 ovarian 65.3% | OVCAR-5 ovarian 97.3% | SK-OV-3 ovarian 92.6% | IGROV1 ovarian 65.8% | OVCAR-3 ovarian 63.5% | HS 578T breast 88% | NCI/ADR-RES ovarian 65.3% | T-47D breast 73.6%
active: RPMI-8226 leukemia 3.77%

O=C(Nc1cccc(-n2cc(-c3ccncc3)c(-c3ccc(O)c(Cl)c3)n2)c1)Nc1ccc(Cl)c(C(F)(F)F)c1
inactive: OVCAR-5 ovarian 39.4% | NCI/ADR-RES ovarian 11.3%
active: RPMI-8226 leukemia -27.4% | OVCAR-8 ovarian -44.7% | SK-OV-3 ovarian 4.82% | IGROV1 ovarian -20.9% | OVCAR-3 ovarian -21.1% | HS 578T breast -0.107% | T-47D breast -10%

CCCCCCCCCCC[C@@H](C[C@H]1OC(=O)[C@H]1CCCCCC)OC(=O)[C@@H](CC(C)C)NC=O
active: RPMI-8226 leukemia 0.857%
inactive: OVCAR-8 ovarian 62.9% | OVCAR-5 ovarian 94.4% | SK-OV-3 ovarian 88.1% | IGROV1 ovarian 60.3% | HS 578T breast 53.6% | NCI/ADR-RES ovarian 37.5% | T-47D breast 76.5%

CC(=O)NCCSC(=O)C(=O)SCCNC(C)=O
inactive: RPMI-8226 leukemia 102% | OVCAR-8 ovarian 112% | OVCAR-5 ovarian 95.8% | OVCAR-4 ovarian 103% | OVCAR-3 ovarian 115% | HS 578T breast 119% | NCI/ADR-RES ovarian 100% | T-47D breast 105%

O=C1/C(=C/c2ccc([N+](=O)[O-])s2)Oc2ccc(Br)cc21
inactive: HS 578T breast 16.2%
active: RPMI-8226 leukemia -6.04% | OVCAR-8 ovarian -6.92% | OVCAR-5 ovarian -66.8% | SK-OV-3 ovarian -34.3% | IGROV1 ovarian -45.9% | OVCAR-3 ovarian -65.3% | NCI/ADR-RES ovarian -31.2% | T-47D breast -55.7%

COc1cc(/C=C/C(=O)c2c(-c3ccc(Cl)cc3)nc3sc(C)nn23)cc(OC)c1OC
active: RPMI-8226 leukemia -15.6%
inactive: OVCAR-8 ovarian 53.3% | OVCAR-5 ovarian 106% | OVCAR-4 ovarian 74.8% | OVCAR-3 ovarian 88.4% | HS 578T breast 109% | NCI/ADR-RES ovarian 59.8% | T-47D breast 19.3%

OC(CCC(O)(c1ccccc1)c1ccccc1)(c1ccccc1)c1ccccc1
inactive: RPMI-8226 leukemia 35.5% | OVCAR-8 ovarian 84.7% | OVCAR-5 ovarian 97.2% | SK-OV-3 ovarian 103% | IGROV1 ovarian 90.7% | HS 578T breast 75.1% | NCI/ADR-RES ovarian 68.9% | T-47D breast 94.1%

COc1cc2c(cc1OCCCCCn1c(-c3ccc(OCc4ccccc4)cc3)nc3cc(N4CCOCC4)ccc31)N=C[C@@H]1CCCN1C2=O
inactive: RPMI-8226 leukemia 19.4% | OVCAR-8 ovarian 21.2% | SK-OV-3 ovarian 35.3% | HS 578T breast 12.4% | NCI/ADR-RES ovarian 23.8% | T-47D breast 19%
active: OVCAR-5 ovarian 9.51% | IGROV1 ovarian -58.7% | OVCAR-3 ovarian 4.07%

Clc1ccc([C@@H]2C[C@@H]3Cc4cc(Br)c5ccccc5c4N2O3)c(Cl)c1
inactive: RPMI-8226 leukemia 89.3% | OVCAR-8 ovarian 98.3% | OVCAR-5 ovarian 101% | SK-OV-3 ovarian 79.5% | IGROV1 ovarian 79.4% | OVCAR-3 ovarian 41.6% | HS 578T breast 92.3% | NCI/ADR-RES ovarian 55.5% | T-47D breast 96.9%

C/C(=C\CCc1ccsc1)CC/C=C(\C)CCCN1CCC(CO)CC1
inactive: OVCAR-8 ovarian 62.8% | OVCAR-5 ovarian 63.9% | SK-OV-3 ovarian 55.5% | IGROV1 ovarian 56.1% | OVCAR-3 ovarian 48.6% | HS 578T breast 28.3% | NCI/ADR-RES ovarian 51% | T-47D breast 27.1%
active: RPMI-8226 leukemia -31.1%

S=C1SCN(Cc2ccccc2)CN1Cc1ccco1
inactive: RPMI-8226 leukemia 37.5% | OVCAR-8 ovarian 89.1% | OVCAR-5 ovarian 120% | SK-OV-3 ovarian 96.2% | IGROV1 ovarian 84.4% | OVCAR-3 ovarian 75.3% | HS 578T breast 109% | NCI/ADR-RES ovarian 99.2% | T-47D breast 59.3%

CCCc1cccc(CCC)c1O
inactive: RPMI-8226 leukemia 111% | OVCAR-8 ovarian 107% | OVCAR-5 ovarian 117% | SK-OV-3 ovarian 110% | IGROV1 ovarian 125% | OVCAR-3 ovarian 117% | HS 578T breast 107% | NCI/ADR-RES ovarian 103% | T-47D breast 104%

O=C(CCc1nnc2sc(-c3ccc(Cl)cc3Cl)nn12)c1nc2ccccc2[nH]1
active: RPMI-8226 leukemia 2% | OVCAR-8 ovarian -30.9% | OVCAR-5 ovarian -52.6% | OVCAR-4 ovarian -54% | IGROV1 ovarian 0.377% | OVCAR-3 ovarian -80.6% | NCI/ADR-RES ovarian -0.815% | T-47D breast -68.4%

COc1cc2c(c(OC)c1OC)CCc1cnoc1-2
inactive: RPMI-8226 leukemia 98.1% | OVCAR-8 ovarian 102% | OVCAR-5 ovarian 91.9% | OVCAR-4 ovarian 95% | OVCAR-3 ovarian 116% | HS 578T breast 106% | NCI/ADR-RES ovarian 94.3% | T-47D breast 97.7%

CC(C)(C)c1ccc(S(=O)(=O)O)s1
active: IGROV1 ovarian -12.6%
inactive: RPMI-8226 leukemia 95.9% | OVCAR-8 ovarian 108% | OVCAR-5 ovarian 96.3% | SK-OV-3 ovarian 101% | OVCAR-3 ovarian 115% | HS 578T breast 88.8% | NCI/ADR-RES ovarian 106% | T-47D breast 97.9%

O=[N+]([O-])c1ccc(Oc2cccc(C(F)(F)F)c2)c([N+](=O)[O-])c1
inactive: RPMI-8226 leukemia 79.3% | OVCAR-8 ovarian 12.7% | OVCAR-5 ovarian 68.1% | SK-OV-3 ovarian 44.5% | IGROV1 ovarian 12.3% | OVCAR-3 ovarian 44.9% | HS 578T breast 105% | NCI/ADR-RES ovarian 29.1% | T-47D breast 48%

CCC[C@H](N[C@@H](C)C(=O)N1[C@H](C(=O)O)C[C@@H]2CCCC[C@@H]21)C(=O)OCC
inactive: RPMI-8226 leukemia 109% | OVCAR-8 ovarian 102% | OVCAR-5 ovarian 88.9% | SK-OV-3 ovarian 113% | IGROV1 ovarian 108% | OVCAR-3 ovarian 104% | HS 578T breast 98% | NCI/ADR-RES ovarian 98.5% | T-47D breast 124%
